Results filed as inconclusive are left out. Values without a mark were called inactive. Activity calls are given as the source filed them. Calls follow the shape of the dose curve; as a rule, active = well fitted inhibition curve with a large enough effect; inconclusive = small, poorly fitted or top-dose-only effect; inactive = flat fitted curve, though single readings scatter.
What was measured:
CRL-7250 = normal cell line; assay: Cytotoxic Profiling of Annotated Libraries Using Quantitative High-Throughput Screening (AID 1296008); settings: Five cell lines viability, CellTiter-Glo ATP luminescence, 48-72 h; max response: stronger effect = lower value; also: nearly all actives have a fitted effect of over 60% in size
Method in brief: (§1)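 Cytotoxicity was measured as CellTiter-Glo ATP luminescence, read after 10 min at room temperature. Compound treatment of the cells lasted 48 or 72 hr at 37 degrees Celsius in a qHTS format.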

HEK293 = assay: as above; settings: Five cell lines viability, CellTiter-Glo ATP luminescence, 48-72 h; max response: stronger effect = lower value
Method in brief: as §1
% is scaled to controls: 0 for no effect and ±100 for the full control effect; potency is read from the fitted curve at half-maximal effect.

Which max response (CRL-7250) does the source give for `CCNC(=O)C1OC(n2cnc3c(N)nc(NCCc4ccc(CCC(=O)O)cc4)nc32)C(O)C1O` (centres undefined) here?
The max response was -14.2%.

What about the max response (HEK293) of the same molecule?
Its max response is 0.517%.

What does the source list for `C=C1C(=O)OC2CC3(C)C(CC12)C(C)=CC(O)C3OC(C)=O` (centres undefined)?
max response (CRL-7250): -3.42%; max response (HEK293): -3.84%

Which results are given for `CN1CCN(C2CCC(n3cc(-c4ccc(Oc5ccccc5)cc4)c4c(N)ncnc43)CC2)CC1` (centres undefined)?
Potency (CRL-7250): 5.8 µM (active); Potency (HEK293): 18.4 µM (active)

How did the max response (CRL-7250) turn out when `CC(=O)CC1CCC(C(C)C(=O)OCC(O)CO)O1` (centres undefined) was run?
Its max response is 2.08%.

What about the max response (HEK293) of the same molecule?
The max response was -3.6%.

For `CC1(C)CC[C@]2(C(=O)O)CC[C@]3(C)C(=CCC4[C@@]5(C)CC[C@H](O[C@@H]6O[C@H](CO)[C@@H](O)[C@H](O)[C@H]6O[C@@H]6O[C@H](CO)[C@@H](O)[C@H](O)[C@H]6O)[C@@](C)(CO)C5CC[C@]43C)[C@@H]2C1` (some centres undefined), which max response (CRL-7250) is on record?
Its max response is -6.6%.

What about the max response (HEK293) of the same molecule?
The max response was -6.18%.

Which outcome (CRL-7250) does the source give for `CC(c1ncncc1F)C(O)(Cn1cncn1)c1ccc(F)cc1F` (centres undefined) here?
Its outcome is “inactive”.

And the max response (HEK293)?
Its max response is -0.4%.

`C[C@]12C=C[C@@]3(CCC4[C@](C)(CO)CCC[C@@]4(C)C3CC1)C2` (some centres undefined) was tested. Which max response (CRL-7250) did it give?
Its max response is -1.08%.

What about the max response (HEK293) of the same molecule?
Its max response is -17.4%.

What does the source list for `C=C(C(=O)O)C1CCC2(C)CCC(O)C(C)(O)C2C1` (centres undefined)?
max response (CRL-7250): -18%; max response (HEK293): -0.305%

For `COc1cc2c(cc1OC)[C@@H]1[C@H](O)[C@@H](OC)C=C3CCN(C2)[C@H]31`, which Potency (CRL-7250) is on record?
The Potency was 12.8 µM (active).

What about the Potency (HEK293) of the same molecule?
The Potency was 4.53 µM (active).

With `C/C=C/c1cc(OC)c2c(c1)[C@@H](C)[C@@H](c1ccc(O)c(OC)c1)O2` as the molecule, how does the max response (CRL-7250) read?
Its max response is -4.41%.

What about the max response (HEK293) of the same molecule?
Its max response is -109%.

With `COc1ccccc1NC(=O)OCC1CCN(C(=O)OC(C)(C)C)CC1` as the molecule, how does the max response (CRL-7250) read?
Its max response is -0.083%.

What about the max response (HEK293) of the same molecule?
Its max response is -0.473%.

How did the max response (CRL-7250) turn out when `CCOCCOC(=O)/C=C/c1ccc(OC)cc1` was run?
Its max response is -7.76%.

And the outcome (HEK293)?
Its outcome is “inactive”.

`CC1=C(C(=O)O)/C(=C\CO[C@@H]2O[C@H](CO)[C@@H](O)[C@H](O)[C@H]2O)C(OC(=O)/C=C\c2ccc(O)cc2)C1` (some centres undefined) was tested. Which max response (CRL-7250) did it give?
The max response was 3.65%.

What about the outcome (HEK293) of the same molecule?
The outcome was “inactive”.

`O=C(O)/C=C/c1cc2c(cc1O[C@@H]1O[C@H](CO)[C@@H](O)[C@H](O)[C@H]1O)OCO2` was tested. Which max response (CRL-7250) did it give?
The max response was 4.22%.

And the max response (HEK293)?
The max response was 2.33%.

For `CCCOC(c1cc2nccc(C(=O)O)c2[nH]1)c1ccccc1Cl` (centres undefined), which max response (CRL-7250) is on record?
The max response was -10.8%.

And the max response (HEK293)?
The max response was -12.6%.

How did the Potency (CRL-7250) turn out when `COc1cc(N2CCC(N3CCN(C)CC3)CC2)ccc1Nc1ncc(Cl)c(-c2c[nH]c3ccccc23)n1` was run?
Its Potency is 10.3 µM (active).

And the Potency (HEK293)?
The Potency was 2.91 µM (active).

What does the source list for `CC1C(OC(=O)c2ccccc2)C(O)C2C(C(=O)O)=COC(OC3OC(CO)C(O)C(O)C3O)C12` (centres undefined)?
max response (CRL-7250): 3.33%; max response (HEK293): -0.0764%

From PubChem BioAssay (NCATS)
